# Activity calls are given as the source filed them. The calls were made as follows: active = hit-call score of the fitted dose curve at least 0.9, where 1 is the maximum; inactive = score below 0.9.
# How the values were obtained:
# Details in all cases: mRNA level, 48 h; actives raise or lower the signal
# [1] = read-out: Cytochrome P450 (CYP2B6), CYP2B6 (gene 1555); assay: LTEA_HepaRG_CYP2B6: Life Technologies and Expression Analysis (LTEA) Assay for Cytochrome P450 (CYP2B6) using HepaRG (AID 2283481)
# How it was run: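 HepaRG cells plated 48 h, switched to serum-free induction medium, then dosed 48 h (8 points, half-log from 100 uM, 0.5% DMSO). RNA isolated; CYP2B6 expression measured by qRT-PCR; gain or loss fitted relative to DMSO.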
# [2] = read-out: Cytochrome P450 2C19 (Homo sapiens) (UniProt P33261); assay: LTEA_HepaRG_CYP2C19: Life Technologies and Expression Analysis (LTEA) Assay for CYP2C19 using HepaRG (AID 2283482)
# How it was run: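 Transcript levels of CYP2C19 were quantified by qRT-PCR after HepaRG cells were treated for 48 hours with test chemicals up to 100 uM (eight half-log concentrations, 0.5% DMSO vehicle). Gain or loss of signal was fitted relative to DMSO.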
# CYP2C8 (gene 1558) = assay: LTEA_HepaRG_CYP2C8: Life Technologies and Expression Analysis (LTEA) Assay for CYP2C8 using HepaRG (AID 2283483)
# How it was run: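 This is a transcriptional endpoint in HepaRG cultures: 48 h exposure, highest concentration 100 uM. CYP2C8 mRNA is quantified by TaqMan qRT-PCR.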
# CYP2C9 (gene 1559) = assay: LTEA_HepaRG_CYP2C9: Life Technologies and Expression Analysis (LTEA) Assay for CYP2C9 using HepaRG (AID 2283484)
# How it was run: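 Eight-point concentration-response (highest 100 uM, half-log dilutions) in HepaRG cells for 48 h; CYP2C9 expression by qRT-PCR normalized to ACTB, GAPDH, POLR2A. Bidirectional fit, DMSO baseline.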
# CYP2E1 (gene 1571) = assay: LTEA_HepaRG_CYP2E1: Life Technologies and Expression Analysis (LTEA) Assay for CYP2E1 using HepaRG (AID 2283485)
# How it was run: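 Assay uses 48 h exposure of HepaRG hepatic cells, eight concentrations to 100 uM. Expression of CYP2E1 is quantified by TaqMan qRT-PCR with ACTB, GAPDH and POLR2A normalization; curves fitted in both directions relative to vehicle.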
# CYP4A11 (gene 1579) = assay: LTEA_HepaRG_CYP4A11: Life Technologies and Expression Analysis (LTEA) Assay for CYP4A11 using HepaRG (AID 2283486)
# How it was run: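 HepaRG, 48 h chem exposure, 8 conc (100 uM top, half-log), 0.5% DMSO vehicle; qRT-PCR readout, housekeeping-gene normalized; bidirectional curve fit vs DMSO baseline.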
# [3] = read-out: Cytochrome P450 3A4 (Homo sapiens) (UniProt P08684); assay: LTEA_HepaRG_CYP3A4: Life Technologies and Expression Analysis (LTEA) Assay for CYP3A4 using HepaRG (AID 2283487)
# How it was run: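 In a human hepatic line (HepaRG), duplicate wells were treated 48 h with up to 100 uM chemical in half-log dilutions. Endpoint: CYP3A4 mRNA induction or loss relative to 0.5% DMSO vehicle, by qRT-PCR.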
# [4] = read-out: DNA damage-inducible transcript 3 (DDIT3), DDIT3 (gene 1649); assay: LTEA_HepaRG_DDIT3: Life Technologies and Expression Analysis (LTEA) Assay for DNA damage-inducible transcript 3 (DDIT3) using HepaRG (AID 2283488)
# How it was run: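 Eight-point concentration-response (100 uM highest, half-log dilutions) in HepaRG, 48 h, duplicate wells. Endpoint: qRT-PCR mRNA, normalized (ACTB, GAPDH, POLR2A), bidirectional fitting with DMSO as baseline.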
# [5] = read-out: Pro-epidermal growth factor (Homo sapiens) (UniProt P01133); assay: LTEA_HepaRG_EGF: Life Technologies and Expression Analysis (LTEA) Assay for Epidermal growth factor (EGF) using HepaRG (AID 2283489)
# How it was run: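 HepaRG, 48 h dosing, 100 uM top, half-log x8, 0.5% DMSO. Readout: TaqMan qRT-PCR (Fluidigm array), housekeeping-normalized. Gain or loss of signal fit vs DMSO.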
# [6] = read-out: Early growth response protein 1 (EGR1) transcription factor, EGR1 (gene 1958); assay: LTEA_HepaRG_EGR1: Life Technologies and Expression Analysis (LTEA) Assay for Early growth response protein 1 (EGR1) transcription factor using HepaRG (AID 2283490)
# How it was run: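 EGR1 expression change in human HepaRG after 48 h chemical exposure, assessed by housekeeping-normalized qRT-PCR; concentration-response up to 100 uM, fitted in both directions against DMSO controls.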
# [7] = read-out: Ezrin (EZR), EZR (gene 7430); assay: LTEA_HepaRG_EZR: Life Technologies and Expression Analysis (LTEA) Assay for Ezrin (EZR) using HepaRG (AID 2283491)
# How it was run: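 Gain or loss of EZR mRNA is scored relative to 0.5% DMSO in human HepaRG cultures treated 48 h with test chemicals in duplicate, eight half-log concentrations from 100 uM.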
# CYP3A5 (gene 1577) = assay: LTEA_HepaRG_CYP3A5: Life Technologies and Expression Analysis (LTEA) Assay for CYP3A5 using HepaRG (AID 2283493)
# How it was run: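 Readout was CYP3A5 mRNA by qRT-PCR. HepaRG cultures were exposed for 48 h in serum-free induction medium to chemicals at up to 100 uM, and responses were fitted in both directions relative to DMSO vehicle.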
# [8] = read-out: Cytochrome P450 4A22 (Homo sapiens) (UniProt Q5TCH4); assay: LTEA_HepaRG_CYP4A22: Life Technologies and Expression Analysis (LTEA) Assay for Cytochrome P450 4A22 (CYP4A22) using HepaRG (AID 2283495)
# How it was run: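 Readout is CYP4A22 transcript induction or loss, quantified by qRT-PCR and normalized to ACTB, GAPDH and POLR2A. Human HepaRG cells receive test chemicals for 48 h at eight half-log concentrations from 100 uM in 0.5% DMSO.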
# [9] = read-out: Glutathione S-Transferase (GSTA2), GSTA2 (gene 2939); assay: LTEA_HepaRG_GSTA2: Life Technologies and Expression Analysis (LTEA) Assay for Glutathione S-Transferase (GSTA2) using HepaRG (AID 2283497)
# How it was run: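 Oxidative-stress marker GSTA2 is quantified by TaqMan qRT-PCR in HepaRG cultures treated 48 h across an eight-point range to 100 uM. Expression is normalized to endogenous controls and compared with 0.5% DMSO vehicle.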
# [10] = read-out: Glutamate-cysteine ligase catalytic (GCLC), GCLC (gene 2729); assay: LTEA_HepaRG_GCLC: Life Technologies and Expression Analysis (LTEA) Assay for Glutamate-cysteine ligase catalytic (GCLC) using HepaRG (AID 2283498)
# How it was run: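 Oxidative-stress marker GCLC is measured as mRNA change in human HepaRG liver cells after 48 h chemical treatment in 0.5% DMSO, eight concentrations from 100 uM. Activity is fitted bidirectionally against vehicle.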
# [11] = read-out: growth arrest and DNA damage 45 (GADD45G), GADD45G (gene 10912); assay: LTEA_HepaRG_GADD45G: Life Technologies and Expression Analysis (LTEA) Assay for growth arrest and DNA damage 45 (GADD45G) using HepaRG (AID 2283499)
# How it was run: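 Gain or loss of GADD45G mRNA, quantified by TaqMan qRT-PCR against three housekeeping genes, is fitted in both directions relative to 0.5% DMSO. Human HepaRG cultures receive test chemical for 48 h at up to 100 uM.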
# [12] = read-out: Glutamate-cysteine ligase regulatory (GCLM), GCLM (gene 2730); assay: LTEA_HepaRG_GCLM: Life Technologies and Expression Analysis (LTEA) Assay for Glutamate-cysteine ligase regulatory (GCLM) using HepaRG (AID 2283500)
# How it was run: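 In this multiplexed HepaRG gene-expression assay, GCLM mRNA change after 48 h treatment (8 concentrations, max 100 uM) was scored against DMSO by bidirectional curve fitting.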
# [13] = read-out: Cytochrome P450 7A1 (Homo sapiens) (UniProt P22680); assay: LTEA_HepaRG_CYP7A1: Life Technologies and Expression Analysis (LTEA) Assay for Cytochrome P450 7A1 (CYP7A1) using HepaRG (AID 2283496)
# How it was run: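 Using 0.5% DMSO as vehicle and baseline, chemicals were tested in duplicate over an 8-point range from 100 uM on HepaRG cells for 48 h; qRT-PCR signals were normalised to ACTB, GAPDH and POLR2A.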
# Chain of Cytochrome P450 3A4 (Homo sapiens) (P08684 whole entry, looked up): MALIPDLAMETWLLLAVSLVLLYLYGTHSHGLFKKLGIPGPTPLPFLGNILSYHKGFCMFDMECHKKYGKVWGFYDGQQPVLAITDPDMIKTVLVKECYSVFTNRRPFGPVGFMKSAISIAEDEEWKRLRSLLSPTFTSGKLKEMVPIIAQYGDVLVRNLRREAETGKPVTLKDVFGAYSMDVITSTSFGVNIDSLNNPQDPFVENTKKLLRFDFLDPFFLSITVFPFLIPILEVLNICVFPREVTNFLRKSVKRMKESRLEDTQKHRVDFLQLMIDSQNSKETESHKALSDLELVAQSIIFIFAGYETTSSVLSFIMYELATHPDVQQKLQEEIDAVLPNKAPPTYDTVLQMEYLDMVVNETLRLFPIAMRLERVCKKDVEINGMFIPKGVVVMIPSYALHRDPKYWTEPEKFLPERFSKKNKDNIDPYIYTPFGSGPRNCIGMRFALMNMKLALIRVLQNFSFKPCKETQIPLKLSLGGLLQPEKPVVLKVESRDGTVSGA
# Chain of Cytochrome P450 2C19 (Homo sapiens) (P33261 whole entry, looked up): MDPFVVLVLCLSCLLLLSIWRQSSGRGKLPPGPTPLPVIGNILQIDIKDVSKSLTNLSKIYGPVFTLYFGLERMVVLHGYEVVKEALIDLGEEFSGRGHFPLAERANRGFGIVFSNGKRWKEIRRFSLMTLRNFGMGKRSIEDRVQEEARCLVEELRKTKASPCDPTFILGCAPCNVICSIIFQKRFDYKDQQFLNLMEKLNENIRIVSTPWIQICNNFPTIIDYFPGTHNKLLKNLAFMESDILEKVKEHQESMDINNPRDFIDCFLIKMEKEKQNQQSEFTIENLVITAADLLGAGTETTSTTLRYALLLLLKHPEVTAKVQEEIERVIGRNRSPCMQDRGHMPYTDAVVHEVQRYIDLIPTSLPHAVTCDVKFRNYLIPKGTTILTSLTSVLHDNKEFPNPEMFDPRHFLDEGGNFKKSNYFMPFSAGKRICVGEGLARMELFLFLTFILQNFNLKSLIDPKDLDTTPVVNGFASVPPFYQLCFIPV
structure (smiles),measurement,setting,value
N#CN=C1SCCN1Cc1ccc(Cl)nc1,AC50,[1],28.6 µM (active)
same,AC50,[2],34.1 µM (active)
same,outcome,CYP2C8 (gene 1558),inactive
same,outcome,CYP2C9 (gene 1559),inactive
same,outcome,CYP2E1 (gene 1571),inactive
same,outcome,CYP4A11 (gene 1579),inactive
same,AC50,[3],30.6 µM (active)
same,outcome,[4],inactive
same,outcome,[5],inactive
same,outcome,[6],inactive
same,outcome,[7],inactive
same,outcome,CYP3A5 (gene 1577),inactive
same,outcome,[8],inactive
same,outcome,[9],inactive
same,outcome,[10],inactive
same,outcome,[11],inactive
same,outcome,[12],inactive
Cc1cc(C)nc(Nc2ccccc2)n1,AC50,[1],6.39 µM (active)
same,outcome,[2],inactive
same,outcome,CYP2C8 (gene 1558),inactive
same,outcome,CYP2C9 (gene 1559),inactive
same,outcome,CYP2E1 (gene 1571),inactive
same,AC50,CYP4A11 (gene 1579),50 µM (active)
same,outcome,[3],inactive
same,outcome,[4],inactive
same,outcome,[5],inactive
same,outcome,[6],inactive
same,outcome,[7],inactive
same,outcome,CYP3A5 (gene 1577),inactive
same,outcome,[8],inactive
same,AC50,[13],3.4 µM (active)
same,outcome,[9],inactive
same,outcome,[10],inactive
same,outcome,[11],inactive
same,outcome,[12],inactive
Cc1nc(N(C)C)nc(OC(=O)N(C)C)c1C,AC50,[1],8.42 µM (active)
same,AC50,[2],19.7 µM (active)
same,AC50,CYP2C8 (gene 1558),9.92 µM (active)
same,outcome,CYP2C9 (gene 1559),inactive
same,outcome,CYP2E1 (gene 1571),inactive
same,outcome,CYP4A11 (gene 1579),inactive
same,AC50,[3],40.7 µM (active)
same,outcome,[4],inactive
same,outcome,[5],inactive
same,outcome,[6],inactive
same,outcome,[7],inactive
same,outcome,CYP3A5 (gene 1577),inactive
same,outcome,[8],inactive
same,outcome,[9],inactive
same,outcome,[10],inactive
same,outcome,[11],inactive
same,outcome,[12],inactive
CC1(C)CON(Cc2ccccc2Cl)C1=O,AC50,[1],2.45 µM (active)
same,AC50,[2],6.15 µM (active)
same,AC50,CYP2C8 (gene 1558),12.8 µM (active)
same,outcome,CYP2C9 (gene 1559),inactive
same,AC50,CYP2E1 (gene 1571),31.4 µM (active)
same,outcome,CYP4A11 (gene 1579),inactive
same,AC50,[3],5.64 µM (active)
same,outcome,[4],inactive
same,outcome,[5],inactive
same,outcome,[6],inactive
same,outcome,[7],inactive
same,outcome,CYP3A5 (gene 1577),inactive
same,outcome,[8],inactive
same,outcome,[9],inactive
same,outcome,[10],inactive
same,outcome,[11],inactive
same,outcome,[12],inactive
COC(=O)N(C(=O)N1CO[C@@]2(C(=O)OC)Cc3cc(Cl)ccc3C2=N1)c1ccc(OC(F)(F)F)cc1,AC50,[1],0.89 µM (active)
same,AC50,[2],9.46 µM (active)
same,outcome,CYP2C8 (gene 1558),inactive
same,AC50,CYP2C9 (gene 1559),64.8 µM (active)
same,AC50,CYP2E1 (gene 1571),24 µM (active)
same,AC50,CYP4A11 (gene 1579),25.6 µM (active)
same,AC50,[3],9.42 µM (active)
same,outcome,[4],inactive
same,outcome,[5],inactive
same,outcome,[6],inactive
same,outcome,[7],inactive
same,outcome,CYP3A5 (gene 1577),inactive
same,AC50,[8],28.9 µM (active)
same,AC50,[9],51.3 µM (active)
same,outcome,[10],inactive
same,outcome,[11],inactive
same,outcome,[12],inactive
